In PubChem BioAssay AID504652 (National Center for Advancing Translational Sciences (NCATS), 2011) one finds activity change, negative = inhibition data, which are given here for 54 compounds.

Where “and” joins values, the source holds several entries; their conditions need not be identical. Equal values may be shown once. The campaign covered roughly 360,000 compounds. About 11,000 (3.1%) were called active. The sample holds actives, similar compounds and a random draw of the others, so the mix is not that of the screen. Cut-off read from the data, not from the text of the source: active = activity change below about -30%; inactive = the rest. More than one record can exist for a structure, and the calls need not agree.
% is set by controls: 0 for no effect and ±100 for the full control effect.

The target of this experiment is D(1A) dopamine receptor (Homo sapiens) (UniProt P21728). The experiment is described as follows: Antagonist of Human D 1 Dopamine Receptor: qHTS. To be noted: HEK293 TREx D1 cells, calcium flux, dopamine EC80; at 10 µM; stronger effect = lower value. Put shortly: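 Calcium flux readout: force-coupled, inducible Hek293 Trex D1 line, cells induced overnight at 30 C with tetracycline, dye-loaded 30–90 min at RT. Antagonism scored against EC80 dopamine challenge given 180 s after compound.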
Sequence of D(1A) dopamine receptor (Homo sapiens) (P21728 whole entry, looked up): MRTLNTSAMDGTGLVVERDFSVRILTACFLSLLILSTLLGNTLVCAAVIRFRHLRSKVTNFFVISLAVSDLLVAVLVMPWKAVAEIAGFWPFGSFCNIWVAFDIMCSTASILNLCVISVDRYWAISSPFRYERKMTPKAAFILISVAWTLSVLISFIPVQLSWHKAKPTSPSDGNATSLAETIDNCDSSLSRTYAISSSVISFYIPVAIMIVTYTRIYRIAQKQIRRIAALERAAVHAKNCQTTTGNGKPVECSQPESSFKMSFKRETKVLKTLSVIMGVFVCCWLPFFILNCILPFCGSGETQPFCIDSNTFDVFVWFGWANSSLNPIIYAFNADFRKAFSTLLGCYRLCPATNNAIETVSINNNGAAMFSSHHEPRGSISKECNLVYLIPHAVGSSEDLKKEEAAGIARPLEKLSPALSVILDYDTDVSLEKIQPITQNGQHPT
Consider `COC(=O)c1ccccc1NC(=O)c1ccc2c(=O)n3c(nc2c1)CCCCC3`, for which the activity change, negative = inhibition is 5.25% (inactive).

Consider `CC(=O)c1sc(N/N=C\c2ccc(C)cc2)nc1C`, for which the activity change, negative = inhibition was -54.7% (active).

With `O=C(CO/N=C/c1ccc(OC(F)F)cc1)NCc1ccc(F)cc1`, the activity change, negative = inhibition was -6.98% (inactive).

Take `O=C(CC(=O)Nc1ccc(Cl)c(Cl)c1)N/N=C/c1ccc(O)cc1`: the activity change, negative = inhibition was -37.9% (active).

On to `CCCCS(=O)(=O)c1oc(-c2cccs2)nc1S(=O)(=O)c1ccccc1`, for which the activity change, negative = inhibition was 11.6% (inactive).

On to `COc1cccc(C2/C(=C(/O)c3ccncc3)C(=O)C(=O)N2CCCN(C)C)c1` (centres undefined), for which the activity change, negative = inhibition is -21.5% (inactive).

With `COc1ccc(-c2cc(C(=O)NCc3cc(OC)c(OC)c(OC)c3)[nH]n2)cc1`, the activity change, negative = inhibition was -10.2% (inactive).

Turning to `CCOC(=O)c1ccc(NC(=O)CC2C(=O)N(c3cccc(OC)c3)C(=O)N2C2CCCCC2)cc1` (centres undefined), the activity change, negative = inhibition was -8.12% (inactive).

`O=C(COc1ccc(Cl)cc1)NCCS(=O)(=O)N1CCN(c2ccc(F)cc2)CC1`: the activity change, negative = inhibition was -39.2% (active).

For `Cn1c(=O)c2c(SCC(=O)N3CCc4ccccc43)nc(-c3ccc(Cl)cc3)nc2n(C)c1=O`, the activity change, negative = inhibition is -4.79% (inactive).

With `CCN(Cc1ccccc1)S(=O)(=O)c1cc(C(=O)O)ccc1OC`, the activity change, negative = inhibition is 27.7% (inactive).

Take `COc1cc(NC(=O)c2nn(-c3ccc(C)cc3)c(=O)c3c2c2ccccc2n3C)cc(OC)c1OC`: the activity change, negative = inhibition was -20.1% (inactive).

`O=C(Nc1ccc(F)cc1)N1CCCC(c2nc3c(nnn3Cc3ccccc3Cl)c(=O)[nH]2)C1` (centres undefined): the activity change, negative = inhibition is 2.43% (inactive).

For `CCCCN1CC(c2nc3ccccc3n2CCCCOc2ccc(C)cc2C)CC1=O` (centres undefined), the activity change, negative = inhibition is -5.31% (inactive).

As for `COc1ccc(S(=O)(=O)NCC(c2ccc(N(C)C)cc2)N2CCCC2)cc1` (centres undefined), the activity change, negative = inhibition was -3.85% (inactive).

As for `CCc1ccccc1NC(=O)c1ccc2nc(CCc3ccccc3)oc2c1`, the activity change, negative = inhibition was -9.13% (inactive).

In the case of `Cc1cc(Cl)ccc1OCCCC(=O)NCc1ccncc1`, the activity change, negative = inhibition was -15.1% (inactive).

On to `CCOc1c2ccc(C(=O)NCc3ccc4c(c3)OCO4)cc2nn1C`, for which the activity change, negative = inhibition was 3.09% (inactive).

As for `COC(=O)[C@@H](NC(=O)Nc1cc(Cl)ccc1C)C(C)C`, the activity change, negative = inhibition was -41.7% (active).

Take `CC(C)CNC(=S)Nc1ccc(F)cc1`: the activity change, negative = inhibition is 12.4% (inactive).

As to `CN(C)c1cc(-c2ccc(F)cc2)oc(=O)c1Cl`, the activity change, negative = inhibition is -37.9% (active).

On to `CSc1ccccc1C(=O)Nc1cccc(C(C)=O)c1`, for which the activity change, negative = inhibition was -13.7% (inactive).

For the compound `Cc1ccc(NS(=O)(=O)c2ccc3c(c2)n(C)c(=O)c(=O)n3C)c(C)c1`, the activity change, negative = inhibition was 3.25% (inactive).

With `Cc1n[nH]c(C)c1S(=O)(=O)N1CCCC(C(=O)Nc2ccc(Br)cc2)C1` (centres undefined), the activity change, negative = inhibition is 2.22% (inactive) and -57.1% (active).

As to `Cc1c(Cl)cccc1NC(=O)Cn1cc(C(=O)c2cccs2)c2ccccc21`, the activity change, negative = inhibition is -23.5% (inactive).

As for `O=C(Cc1ccc(Cl)cc1)NCc1nc(-c2ccccc2)no1`, the activity change, negative = inhibition is -12.9% (inactive).

Turning to `Cc1ccc(C)c(N2CCN(C(=O)CN3C(=O)COc4ccc(S(=O)(=O)N5CCCCCC5)cc43)CC2)c1`, the activity change, negative = inhibition was -0.74% (inactive).

Turning to `O=C(Nc1ccc(F)cc1)C(=O)c1cn(CC(=O)N2CCOCC2)c2ccccc12`, the activity change, negative = inhibition is 0.328% (inactive).

Consider `O=C(c1ccc2c(c1)N(Cc1ccccc1)C(=O)c1ccccc1S2(=O)=O)N1CCC(Cc2ccccc2)CC1`, for which the activity change, negative = inhibition is -25.2% (inactive).

Consider `CCOc1ccc(N(CC(=O)NCCc2ccc(F)cc2)S(=O)(=O)c2ccccc2)cc1`, for which the activity change, negative = inhibition was -32.1% (active).

Regarding `CC1CCN(c2c(NCc3ccc(C(=O)NCc4ccccc4)cc3)c(=O)c2=O)CC1`, the activity change, negative = inhibition was -34.3% (active).

For the compound `CN(Cc1ccccc1)c1ncnc2onc(-c3ccc(F)cc3)c12`, the activity change, negative = inhibition is -1.84% (inactive).

On to `CCC(=O)N1CCN=C1SCc1ccc(F)cc1`, for which the activity change, negative = inhibition was -8.09% (inactive).

With `CCC(=O)N1CCc2cc(S(=O)(=O)NC(C(=O)Nc3ccc(C(C)=O)cc3)C(C)C)ccc21` (centres undefined), the activity change, negative = inhibition is -1.32% (inactive).

For `CC(NC(=O)CCc1cn(Cc2ccccc2Cl)c2ccccc12)c1ccccc1` (centres undefined), the activity change, negative = inhibition is -6.68% (inactive).

Take `CCCCN(CCCNC(=O)c1cc(Nc2ccccc2OC)nc2ccccc12)c1ccccc1`: the activity change, negative = inhibition was -1.02% (inactive).

With `COc1cccc(CNC(=O)c2ccc3c(c2)N(Cc2ccc(C(F)(F)F)cc2)C(=O)c2ccccc2S3)c1OC`, the activity change, negative = inhibition is -2.43% (inactive).

In the case of `CCOc1ccc(NC(=O)c2cc(S(=O)(=O)N3CCCC3)c[nH]2)cc1`, the activity change, negative = inhibition was -12.2% (inactive).

Turning to `Cc1ccc(CC2C(=O)N(c3ccc(F)cc3)C(=O)C2C)cc1` (centres undefined), the activity change, negative = inhibition was -14.1% (inactive).

As to `CSc1ccccc1NC(=O)CCS(=O)(=O)c1nc(-c2cccs2)cc(C(F)(F)F)n1`, the activity change, negative = inhibition is 2.34% (inactive).

In the case of `Nc1ccc(C(=O)N2CCN(S(=O)(=O)c3ccc(Cl)cc3)CC2)cc1[N+](=O)[O-]`, the activity change, negative = inhibition was -1.4% (inactive).

For `CN1C(=O)c2[nH]nc(-c3ccc(F)cc3)c2C1c1ccccn1` (centres undefined), the activity change, negative = inhibition is -12.2% (inactive).

Regarding `Cc1ccc(NC(=O)CCCNC(=O)c2ccc(Cl)cc2)cc1S(=O)(=O)N1CCOCC1`, the activity change, negative = inhibition is -36.7% (active).

Take `O=C(CN1C(=O)CCn2nc(-c3ccccc3)cc21)NCc1ccccc1`: the activity change, negative = inhibition is -7.67% (inactive).

Regarding `O=C(O)CC/C(=C\c1cc2c(cc1Br)OCO2)c1nc2ccccc2s1`, the activity change, negative = inhibition is -6.84% (inactive).

Turning to `CC1=NN(C(=O)CCCc2ccccc2)C(O)(C(F)(F)F)C1` (centres undefined), the activity change, negative = inhibition is -32.5% (active).

In the case of `O=C(CC(O)(C(F)(F)F)C(F)(F)F)Nc1ccc(Cl)c(Cl)c1`, the activity change, negative = inhibition was -45.8% (active).

`O=[N+]([O-])c1ccc(NCCCO)c(C(F)(F)F)c1`: the activity change, negative = inhibition was 6.05% (inactive).

`COc1cccc(-c2ccc(SCC(=O)N3CCN(c4ccccc4)CC3)nn2)c1`: the activity change, negative = inhibition is 3.13% (inactive).

`COc1ccc(-n2c(=O)c3c(c4cc(OC)ccc4n3C)n(Cc3cccc(C)c3)c2=O)cc1`: the activity change, negative = inhibition was 4.47% (inactive).

For `CCC1CCCCN1S(=O)(=O)c1ccc(NC(=O)c2cc(=O)c3ccccc3o2)cc1` (centres undefined), the activity change, negative = inhibition is -15.6% (inactive).

For `Nn1c(SCC(=O)NC2CCCC2)nnc1-c1ccccc1F`, the activity change, negative = inhibition was 10.8% (inactive).

In the case of `Cc1cccc(OCC(=O)NC2CC(C)(C)NC(C)(C)C2)c1`, the activity change, negative = inhibition is 0.221% (inactive).

As for `CCOc1ccc(C(=O)c2cn(Cc3ccc(F)cc3)c3ccc(F)cc3c2=O)cc1`, the activity change, negative = inhibition was -1.13% (inactive).
